Growth data for eleven molecules are collected here from PubChem BioAssay (NCI).

The panel holds about 83,000 compounds, 20% with a hit somewhere; the sample as a whole holds those more often.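 Compound tested at a single concentration for 48 hours in 96-well plates; a percent growth value below 10 was scored as active.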 Values without a mark were called inactive. Activity calls are given as the source filed them.

What all share (assay): NCI-60 one-dose screen, 48 h (100 = growth as untreated, 0 = no growth, -100 = all killed)
Common to all, as to settings: 10 µM unless noted

For test [1], the system named is K-562 leukemia.
The test system of test [2] is MALME-3M melanoma.
The subject of test [3] is MDA-MB-231 breast.
The subject of test [4] is RXF 393 renal.
The test system of test [5] is SF-268 CNS.
Test [6] relates to SF-295 CNS.
Test [7] relates to SF-539 CNS.
Test [8] has as its system UACC-257 melanoma.
In test [9] the test system is M14 melanoma.
Test [10] concerns HCT-15 colon.
Test [11] concerns HT29 colon.
Test [12] deals with SNB-75 CNS.
Test [13] relates to SNB-19 CNS.
For test [14], the system named is U251 CNS.
The subject of test [15] is PC-3 prostate.
Test [16] relates to SK-MEL-5 melanoma.
Test [17] has as its system LOX IMVI melanoma.
Test [18] concerns SK-MEL-28 melanoma.
Test [19] has as its system SK-MEL-2 melanoma.
Test [20] deals with UACC-62 melanoma.

On to `O=C1c2c(c3c4cc(Br)ccc4[nH]c3c3ccc4ccccc4c23)C(=O)N1CCO`, for which the growth is 71.6% in test [1]; 103% in [2]; 75.3% in test [3]; 107% in [4]; 105% in test [5]; 91.8% in [6]. The growth in test [7] was 90.9%; in test [8] it was 97.4%; in test [9], 103%; in test [10] it was 72.8%; in [11] it was 89.9%; in [12], 128%. In addition, the growth in test [13] is 85.6%; in test [14], 74.3%; in test [15], 83.3%; in [16] it was 100%; in test [17], 66.4%; in test [18], 99.8%. Besides, in [19], the growth is 110%.
In the case of `N[C@@H](Cc1cn(-c2c3ccccc3nc3ccccc23)nn1)C(=O)O`, the growth was 88% in test [1]; 103% in [2]; 97.4% in test [3]; 114% in [4]; 101% in [5]; 105% in test [6]. The growth in test [7] is 90.8%; in test [8], 106%; in test [9], 107%; in test [10], 85.4%; in test [11], 107%; in test [12] it was 96.7%. In addition, the growth is 93.2% in test [13]; 103% in test [14]; 99.2% in test [15]; 101% in [16]; 106% in test [17]; 100% in test [18]. For the same molecule, the growth in test [19] is 130%.
`COc1ccc(C(=O)c2cc(C(=O)/C=C/c3c(Cl)cccc3Cl)c3cc(C)ccn23)cc1`: the growth is 94.2% in test [1]; 97.1% in test [2]; 96.9% in test [3]; 108% in test [4]; 98% in [5]; 101% in test [6]. The growth in test [7] was 94.6%; in [8] it was 102%; in [9], 99.5%; in test [10], 99.9%; in test [11] it was 103%; in test [12], 76.7%. For the same molecule, the growth is 98.8% in [13]; 100% in test [14]; 91.3% in test [15]; 94% in test [20]; 108% in test [18]; 101% in test [19].
As to `OC1CCN(CCCOc2c3ccc(Cl)cc3nc3c2oc2ccc(Cl)cc23)CC1`, the growth in [1] is -51.7% (active); in [2], -66.6% (active); in test [3], 24.5%; in test [4], -80.4% (active); in [5] it was 27.4%; in test [6] it was 17.8%. In addition, the growth in test [7] is -74.1% (active); in test [8], -13.4% (active); in [9] it was -93.8% (active); in test [10], -83% (active); in [11] it was -86% (active); in test [12] it was 14.9%. Moreover, the growth in [13] was 29.5%; in test [14], -93.5% (active); in test [15], 21%; in test [16] it was -7.79% (active); in test [17], -92.9% (active); in [18], -84.5% (active). For the same molecule, the growth in [19] is 50.6%.
`Clc1ccc(-c2cn3cc(Cc4ccc(Cl)c(Cl)c4)sc3n2)cc1`: the growth in [1] was 34.7%; in test [2], 86.3%; in test [3], 72.7%; in test [4], 104%; in test [5], 86.2%; in [6], 35.8%. Further, the growth in test [7] is 83.8%; in test [8] it was 52.3%; in test [9], 20.2%; in test [10] it was 60.7%; in test [12], 70.7%; in test [13], 88.9%. For the same molecule, the growth was 93.7% in [14]; 81.6% in test [15]; 38.2% in [16]; 18.2% in [20]; 53.1% in test [17]; 71% in [18].
Regarding `CO/N=C1\CCc2c(sc(NC(=O)c3cccc(C(F)(F)F)c3)c2C(N)=O)C1`, the growth in [1] was 70.1%; in test [2], 29.4%; in [3], 37.7%; in test [4], -6% (active); in [5], 51.8%; in test [6], 30.8%. Besides, the growth in [7] was 34.2%; in [8], 66%; in test [9], 47.7%; in test [10], 64.6%; in test [11], 51.2%; in test [12] it was -58.4% (active). For the same molecule, the growth is 27.7% in [13]; 3.28% (active) in test [14]; 64.8% in test [15]; 76.8% in test [20]; 60.3% in test [18]; 63.9% in test [19].
Turning to `NC(=O)c1c(NC(=O)c2ccc(C3CCCCC3)cc2)sc2c1CCC(=O)C2`, the growth is 3.87% (active) in test [1]; 13.2% in [2]; 15.6% in [3]; -2.51% (active) in test [4]; 33.1% in test [5]; 18.9% in test [6]. Further, the growth in test [7] is 14.9%; in [8], 12.2%; in test [9] it was 18%; in test [10] it was 4.53% (active); in test [11], 2.41% (active); in test [12], 43.2%. In addition, the growth in test [13] was 25.5%; in test [14] it was 10.7%; in test [15], 16.1%; in test [20] it was 26.4%; in test [18] it was 31.7%; in [19], 25.7%.
For `CN(C)CCCOc1c2ccc(Cl)cc2nc2c1oc1ccc(Cl)cc12`, the growth is -39.8% (active) in test [1]; 0.745% (active) in [2]; -48.3% (active) in test [3]; -86.6% (active) in test [4]; 25.9% in test [5]; 11.9% in [6]. The growth was 16.5% in test [7]; 41.3% in test [8]; -49.5% (active) in test [9]; -80.5% (active) in test [10]; 18.3% in [12]; 24.5% in test [13]. Besides, the growth in test [14] is -66% (active); in [15] it was 23.2%; in test [16], -19.3% (active); in test [20], -68.1% (active); in test [17] it was -77.2% (active); in [18] it was 4.58% (active). The growth in test [19] was 58.5%.
`COC(=O)C(C)NS(=O)(=O)/N=C1\NC(=O)NC1=C(Cl)Cl` (centres undefined): the growth in test [1] was 104%; in test [2], 99%; in test [3], 106%; in test [4] it was 124%; in [5], 98.2%; in [6], 103%. The growth in test [7] is 95.7%; in test [8], 99.7%; in [9] it was 94.7%; in test [10], 102%; in [11] it was 115%; in test [12], 98.8%. In addition, the growth in [13] was 100%; in test [14], 106%; in test [15], 92.9%; in [16] it was 99.1%; in test [18] it was 99.4%; in test [19], 110%.
On to `Cc1ccc(C(=O)Nc2cccc(C(F)(F)F)c2)cc1Nc1nc(-c2cnccn2)nc2c1cnn2C`, for which the growth in [1] is 3.86% (active); in test [2], -15.3% (active); in [3], 25.3%; in [4], 78%; in test [5], 81.8%; in test [6], 79%. Moreover, the growth is 60.6% in test [7]; 26.1% in test [8]; 15.7% in test [9]; 81.3% in [10]; 77.4% in [12]; 86% in test [13]. Moreover, the growth in [14] is 82.1%; in test [15] it was 90.1%; in test [16] it was 57.6%; in test [20] it was 17.9%; in test [17] it was 62.3%; in test [18] it was 15.6%. For the same molecule, the growth in test [19] is -4.36% (active).
Turning to `Cc1nc(-c2cc3ccccc3oc2=O)ccc1C(=O)/C=C/c1ccc(Cl)c(Cl)c1`, the growth in [1] is 103%; in test [2], 96.9%; in [3], 95.5%; in test [4], 119%; in [5] it was 99.8%; in test [6], 95.7%. The growth in test [7] is 92.5%; in [8], 120%; in [9] it was 107%; in test [10] it was 107%; in [11], 114%; in test [12] it was 95.2%. In addition, the growth in [13] was 98.5%; in test [14] it was 99.4%; in [15], 101%; in [16], 105%; in test [17], 86.9%; in test [18] it was 106%. Further, the growth in test [19] was 134%.
